# Results filed as inconclusive are left out. Unmarked numbers belong to inactive results. Calls of active or inactive are those of the source. Calls come from the whole dose curve; as a rule, active = well fitted cell-killing curve with a large enough effect; inconclusive = small, poorly fitted or top-dose-only effect; inactive = flat fitted curve, though single readings scatter.
# Assay: Compound cytotoxicity measured by an ATP content assay as a counter-screen for lead compounds in human iPSC derived neural progenitor cells (hNPCs)
# Conditions: human iPSC-derived NPC viability, ATP luminescence; series mostly up to 46.1 µM; activity, negative = cytotoxicity: at the top concentration
# Protocol: National Center for Advancing Translational Sciences [NCATS] Johns Hopkins University School of Medicine Florida State University Assay Overview: Many compounds can cause cytotoxicity at high compound concentrations. […] The compound cytotoxicity may also cause side effects or toxicity in human. Thus, the compound cytotoxicity needs to be measured in each cell type and each compound incubation time - same as these in the compound screening assay. The compound cytotoxicity can be measured by cell viability assays such as the ATP content assay. We use an ATP content assay kit for cell viability measurement. It measures ATP content (level) in human iPSC derived neural progenitor cells (hNPCs) using a luminescence readout that is proportional to viable cell numbers. Decrease in the luminescence signal after the compound treatment indicates reduced cell viability and cell death caused by compound treatment.
# Assay Protocol Summary: The medium for hNPCs consists of DMEM/F12, N2 supplement (ThermoFisher, Cat.# 17502048), NEAA (ThermoFisher, Cat. # 11140050), 2 ug/ml heparin, 2 uM cyclopamine, and B27 (ThermoFisher, Cat. # 17504044). The ATP content assay kit (PerkinElmer, Cat.# 6016731) was used to determine cell viability. The reagent was reconstituted and prepared as described by the manufacturer. Cells were seeded in 384- or 1536-well assay plates and cultured at 37 C with 5% CO2 for 16 to 20 hours. The typical cell seeding density in the 1536-well plate assay is 350 cells/well in 3 ul medium for hNPCs in the tissue cultured treated/PDL coated plates. Compounds were added to cells and incubated for a specific time such as 6, 24, or 72 hours before addition of the reagent mixture of the ATP content assay kit at 1:1 ratio. After incubation at room temperature for 10 minutes, the luminescence intensity in assay plates was measured using a ViewLux plate reader (PerkinElmer). […] The percentage inhibitions of the decreased cell viability by small molecules were then calculated that indicate compound cytotoxicity.
Compound,"activity, negative = cytotoxicity",Potency
Cc1c(N)c(=O)n(-c2ccccc2)n1C,-10.4%,–
CCOCCOC(=O)/C=C/c1ccc(OC)cc1,6.33%,–
O[C@@H](COc1cccc2ncccc12)CN1CCN(C2c3ccccc3[C@@H]3[C@H](c4ccccc42)C3(F)F)CC1 (stereo not given in full),-12.7%,–
CCCS(=O)c1ccc2nc(NC(=O)OC)[nH]c2c1 (stereo not given),-9.42%,–
O=C1c2ccccc2C(=O)c2c1ccc(O)c2O,-12.2%,–
O=S(=O)(O)c1ccc2nc(-c3ccccc3)[nH]c2c1,-7.27%,–
CN(C)c1ccc(/C=C2\C(=O)Nc3ccccc32)cc1,–,8.69 µM (active)
O=C(O)[C@@H](c1ccc(OCc2ccc3ccccc3n2)cc1)C1CCCC1,1.28%,–
CC(O)=C(C#N)C(=O)Nc1ccc(C(F)(F)F)cc1,–,13.8 µM (active)
Cc1ccc(C(=O)c2ccc(CC(=O)O)n2C)cc1,-10.8%,–
O=C1C(Cl)=C(NCCN2CCOCC2)C(=O)c2ncccc21,–,1.73 µM (active)
N[C@H](CSC(c1ccccc1)(c1ccccc1)c1ccccc1)C(=O)O,-15.9%,–
O=C(/C=C/c1ccc(O)cc1)c1ccc(O)cc1O,-5.73%,–
COc1ccc(CC2=NN3C([C@@H](CCc4ccccc4)[C@@H](C)O)=NC(C)C3C(=O)N2)cc1OC (stereo not given in full),1.03%,–
CC(C)c1ccc2oc3nc(N)c(C(=O)O)cc3c(=O)c2c1,–,3.46 µM (active)
O=C(Nc1cc2cc[nH]c2cn1)c1ccccc1,–,0.346 µM (active)
COc1cc2nc(N3CCN(C(=O)C4CCCO4)CC3)nc(N)c2cc1OC (stereo not given),0.309%,–
O=S(=O)(O)CCSSCCS(=O)(=O)O,-10.7%,–
Nc1ccc2c(c1)CN1C(=O)c3ccccc3C1=N2,–,6.73 µM (active)
COc1ccc(-c2cc(=S)ss2)cc1,-12.4%,–

Compound,"activity, negative = cytotoxicity",Potency
O=C1NC(=O)C(=Cc2ccc(-c3ccc(F)cc3)o2)S1,-16.4%,–
N#CC1(c2ccc(NC(=O)c3cccnc3NCc3ccncc3)cc2)CCCC1,-21.9%,–
O=c1cc(-c2ccccc2)oc2cc(O)cc(O)c12,-13.1%,–
CC(C(=O)O)c1ccc2c(c1)[nH]c1ccc(Cl)cc12 (stereo not given),16%,–
CC1(C)OC2=C(C(=O)c3ccccc3C2=O)[C@H](NCc2ccccc2)[C@H]1O,–,3.98 µM (active)
O=C(Oc1ccccc1)c1cccc(C(=O)Oc2ccccc2)c1,-3.83% [at 96.3 µM],–
O=C(O)c1cccc(-c2noc(-c3ccccc3F)n2)c1,–,5.48 µM (active)
Cc1cccc(C#Cc2ccccc2)n1,–,9.75 µM (active)
CO[C@H]1C(=O)[C@]2(C)[C@@H](OC)C[C@H]3OC[C@@]3(OC(C)=O)[C@H]2[C@H](OC(=O)c2ccccc2)[C@]2(O)C[C@H](OC(=O)[C@H](O)[C@@H](NC(=O)OC(C)(C)C)c3ccccc3)C(C)=C1C2(C)C,-11.3%,–
Cc1cc(O)c2c(c1)C(=O)c1cc(O)cc(O)c1C2=O,-12.6%,–
CCC(C)SSc1ncc[nH]1 (stereo not given),–,19.5 µM (active)
[O-][n+]1ccccc1SSc1cccc[n+]1[O-],–,0.112 µM (active)
COc1cc(NC(C)CCCN)c2ncccc2c1 (stereo not given),5.35%,–
Nc1cc(C(F)(F)F)ccc1S,–,19.5 µM (active)
COc1ccc(-c2cc(=O)c3c(O)cc(O)cc3o2)cc1O,-5.38%,–
OCc1ccc(-c2ccc(-c3ccc(CO)s3)o2)s1,–,10.9 µM (active)
CC(=C(CCOC(=O)C(C)C)SSC(CCOC(=O)C(C)C)=C(C)N(C=O)Cc1cnc(C)nc1N)N(C=O)Cc1cnc(C)nc1N,-13.1%,–
CN(C)CCCSc1ccccc1NC(=O)/C=C/c1ccccc1,-14.6%,–
Cc1csc(NC(=O)c2sc3nc4c(c(C(F)(F)F)c3c2N)CCC4)n1,–,1.95 µM (active)
CN1CC(=O)N2C(Cc3c([nH]c4ccccc34)[C@H]2c2ccc3c(c2)OCO3)C1=O (stereo not given in full),-8.64%,–

# From PubChem BioAssay AID1224860 (National Center for Advancing Translational Sciences (NCATS), 2016)
